Source: PubChem (National Center for Advancing Translational Sciences (NCATS))
The list is not random: actives were taken first. Their share in the collection is about 6.9%.
MCF10A rereplic: induces DNA re-replication in MCF 10a normal breast cells. Potency, µM (highest dose often 46.1 µM), for inactives: top-dose activity, positive = re-replication, usual class: activators. MCF 10A DNA re-replication, Hoechst nuclear intensity, 48 h. actives 2.9% (n = 350,000); further: potency means the concentration at half of the fitted maximal effect; % of control where 0% means no effect; nearly all actives have a fitted effect of over 50% in size
KB-3-1 tox: kills parental KB-3-1 adenocarcinoma cells; KB-3-1 viability, CellTiter-Glo ATP luminescence, 72 h; Potency, µM (series often up to 46.1 µM), actives largely listed as cytotoxic; AID 1347075; actives 1.4% (n = 400,000); further: potency means the concentration at half of the fitted maximal effect; on the % scale 0 is the no-effect control and ±100 the full control effect; nearly all actives have a fitted effect of over 60% in size
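72 h, 37 °C compound treatment of KB-3-1 parental cells; CellTiter-Glo added, 10 min, luminescence read. Data corrected against DMSO-only plates and normalized before curve fitting.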
SW480 rerep: inducers of DNA re-replication in SW480 colon cancer cells; SW480 DNA re-replication, Hoechst DNA content imaging, 48 h; Potency, µM (top dose mostly 46.1 µM), for inactives: at the top dose re-replication activation, hits mostly activators; actives 1.8% (n = 340,000); further: potency means the concentration at half of the fitted maximal effect; % of control where 0% means no effect; nearly all actives have a fitted effect of over 55% in size
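Hoechst fluorescence of nuclei (405 nm excitation, 500-530 nm emission) measured by plate-scanning imager after 48 hr compound exposure at 37 C; re-replication scored as increased number of nuclei with elevated intensity.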
ASM inhibitor: inhibitors of human secretory acid sphingomyelinase; P17405; placental ASM, HMU-PC fluorogenic substrate, 60 min; Potency, µM (titrated, usually from 57.5 µM), inactives show at the top dose activity change, negative = inhibition, actives largely listed as inhibitors; actives 0.006% (n = 340,000); further: potency means the concentration at half of the fitted maximal effect
Target sequence (P17405 47-631 limits assumed): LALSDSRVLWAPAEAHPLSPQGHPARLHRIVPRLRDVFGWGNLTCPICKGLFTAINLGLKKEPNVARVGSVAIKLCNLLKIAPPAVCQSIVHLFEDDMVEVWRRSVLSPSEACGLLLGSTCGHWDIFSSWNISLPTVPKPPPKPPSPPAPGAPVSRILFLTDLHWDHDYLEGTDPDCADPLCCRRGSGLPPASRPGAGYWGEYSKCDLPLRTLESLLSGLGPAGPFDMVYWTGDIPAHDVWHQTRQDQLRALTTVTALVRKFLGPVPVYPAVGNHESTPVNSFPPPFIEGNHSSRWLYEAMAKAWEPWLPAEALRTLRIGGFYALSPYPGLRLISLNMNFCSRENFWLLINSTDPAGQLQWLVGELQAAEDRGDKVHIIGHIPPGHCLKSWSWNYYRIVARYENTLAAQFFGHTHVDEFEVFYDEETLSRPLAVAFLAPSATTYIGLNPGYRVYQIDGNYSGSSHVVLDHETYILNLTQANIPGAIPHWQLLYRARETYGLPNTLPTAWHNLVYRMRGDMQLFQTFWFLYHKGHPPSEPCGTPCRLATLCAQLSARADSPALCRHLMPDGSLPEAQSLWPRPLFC
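Human placenta-derived ASM enzyme was preincubated with compound for 10 minutes at room temperature, then given fluorogenic substrate HMU-PC0 (9 uM final) for 60 minutes at 37 °C; a pH 10 stop preceded fluorescence reading at Ex 386/Em 447 nm.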
KB-V1 cytotox: kills drug-selected multidrug resistant KB-V1 cells. KB-V1 MDR cells viability, CellTiter-Glo, 72 h. Potency, µM (titrated, usually from 46.1 µM), usual class: cytotoxic. actives 3.4% (n = 400,000). AID 1347076; further: potency means the concentration at half of the fitted maximal effect; on the % scale 0 is the no-effect control and ±100 the full control effect; nearly all actives have a fitted effect of over 60% in size
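Potencies derive from concentration-effect curves fitted to normalized luminescence (CellTiter-Glo) of KB-V1 cells treated for 72 h at 37 degrees C in phenol-red-free DMEM containing 10% FBS.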
Giardia kill: kills Giardia lamblia; AID 540267; activity change, % at 7.66 µM, hits read low; actives 0.15% (n = 340,000); Giardia lamblia trophozoite viability; in the data active means activity change below about -80%; inconclusive means between about -30% and that limit;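 further: parasites exposed to compound for two days anaerobically before the ATP read; on the % scale 0 is the no-effect control and ±100 the full control effect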
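Killing of trophozoites was scored by loss of ATP luminescence after a 48 hrs anaerobic exposure to compounds at 37 deg C, using 100 cells per well.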
Numbers without * were called inactive; i = inactive; ? = inconclusive; nt = no result given. Unless noted, the call rests on the fitted dose curve; in most records, active means well fitted curve in the direction sought with a large enough effect; inconclusive means small, poorly fitted or top-dose-only effect, or another doubt; inactive means no such curve, though single readings can be large; an effect the other way counts as inactive or inconclusive.

SMILES	MCF10A rereplic	KB-3-1 tox	SW480 rerep	ASM inhibitor	KB-V1 cytotox	Giardia kill
CC(=O)NC(Cc1c[nH]c2ccccc12)C(=O)NCCc1ccccn1 (centres undefined)	-4%	i	-2%	29%	i	-12
CCOC(=O)Cn1c(=NC(=O)c2ccc([N+](=O)[O-])s2)sc2ccccc21	3.7µM*	4.6µM*	?	0%	?	-96*
O=C(Nc1ccc2c(c1)OCO2)c1ccc(Br)c(S(=O)(=O)N2CCCC2)c1	17%	?	-7%	-6%	5.2µM*	-12
O=C(Nc1ccc(N2CCN(c3ccc(F)cc3)CC2)c(C(=O)O)c1)c1ccccc1F	nt	i	nt	nt	i	nt
CCCCn1c(N)c(N(Cc2ccccc2OC)C(=O)C(C)Oc2ccc(Cl)cc2)c(=O)[nH]c1=O (centres undefined)	-18%	?	21µM*	4%	i	-2
Cc1ccc(S(=O)(=O)N(CC(=O)NC2CC2)c2ccc(C)c(Cl)c2)cc1	6%	nt	2%	0%	nt	0
Cc1nn(Cc2ccccc2Cl)c(C)c1C(=O)NCCN1C(=O)S/C(=C\c2ccccc2)C1=O	16µM*	i	-7%	-1%	?	12
CCCCN(Cc1cc2ccccc2[nH]c1=O)S(=O)(=O)c1ccc(C)cc1	-1%	?	6%	-4%	i	1
Cc1ccccc1/C=C1\Sc2ccc(C(=O)N3CCN(c4ccccn4)CC3)cc2N(C)C1=O	23µM*	i	3%	-13%	?	-2
CCN(CC(=O)Nc1cccc(S(=O)(=O)N(C)c2ccccc2)c1)Cc1cccs1	17%	?	-3%	3%	4.6µM*	-18
Cc1oc2c(cc(NS(=O)(=O)c3ccc(Cl)cc3)c3ccccc32)c1C(=O)OCc1ccccc1	nt	i	nt	nt	i	nt
CCCCc1ccc(C2C3=C(CC(C)(C)CC3=O)NC3=C2C(=O)c2ccccc23)cc1 (centres undefined)	-3%	?	-8%	-27%	16µM*	-3
CCc1ccc(NC(=O)N(Cc2c[nH]c3ccccc23)C2CCCCC2)cc1	nt	i	nt	nt	i	nt
COc1ccc(-c2cc(C(F)(F)F)nc(SCC(=O)N3CCC(C)CC3)n2)cc1	nt	i	nt	nt	i	nt
O=C(CS(=O)(=O)c1nc(-c2ccc(Cl)cc2)cn1-c1ccccc1)Nc1cccc(Cl)c1	nt	16µM*	nt	nt	16µM*	nt
O=C(NCc1ccccc1)C1=C[C@H](c2csc3ccccc23)C[C@H](OCCCCO)O1	?	?	?	-2%	7.3µM*	-10
CC(=O)Nc1ccc(NC(=O)CCCn2nc(C)c3sc4ccccc4c3c2=O)cc1	nt	i	nt	nt	i	nt
O=C(Nc1ccc(N2CCCCCC2)cc1)c1ccc[nH]1	-2%	i	-4%	0%	i	-3
O=C(CSc1nnc(CCc2ccccc2)n1-c1ccc(Cl)cc1)c1ccccc1	?	i	-5%	-11%	?	-13
CNC(=S)NCc1ccc2[nH]c3c(c2c1)CCCC3	-4%	i	1%	-1%	?	-17
O=C(Nc1ccccc1N1CCOCC1)c1ccc([N+](=O)[O-])s1	?	?	16µM*	-4%	?	-89*
CC(=O)Nc1nc(COc2ccccc2)cs1	5%	i	-7%	6%	i	9
COc1cccc(CN2C(=O)C(C)N(C(=O)c3c(F)cccc3F)c3ccccc32)c1 (centres undefined)	?	?	3%	-1%	i	0
O=C(Nc1ccc(N2CCN(c3ccc(C(F)(F)F)cn3)CC2)nc1)c1cccs1	-35%	i	?	7%	i	10
Nc1nc(SCC(=O)NCc2ccco2)[nH]c(=O)c1-c1ccccc1	27%	i	?	3%	i	6
SMILES	MCF10A rereplic	KB-3-1 tox	SW480 rerep	ASM inhibitor	KB-V1 cytotox	Giardia kill
Cc1ccccc1Cn1cc(S(=O)(=O)CC(=O)Nc2nccs2)c2ccccc21	-25%	?	0%	-1%	16µM*	-9
Cc1nc2c(cnn2-c2ccccc2Cl)c(=O)n1-c1ccc(N2CCC(C)CC2)cc1	4%	16µM*	-1%	-4%	6.5µM*	17
CN(/N=C/c1cc(Cl)cc(Cl)c1O)C(=S)NC(C)(C)C	?	?	?	339%	?	-16
O=C(Oc1cccc2cccnc12)c1cccs1	5.2µM*	?	?	0%	12µM*	10
O=C(Nc1ccc(S(=O)(=O)N2CCOCC2)cc1)c1cccs1	11%	i	11%	2%	i	-7
CC1CCN(CCCNC(=O)c2cc3c(s2)-c2ccccc2OC3)CC1	5.8µM*	23µM*	84%	i	i	-17
Nc1nonc1-n1nnc(C(=O)N/N=C/c2ccc(O)cc2)c1CN1CCCCCC1	-14%	i	-11%	-3%	i	0
CCn1c(SCC(=O)N2CCCCC2)nc2c1c(=O)n(C)c(=O)n2C	-5%	i	-26%	1%	i	5
ON=C1c2ccccc2-c2ccc(F)cc21	17%	i	1%	-8%	?	-2
O=C(CN(CCc1ccccc1)S(=O)(=O)c1ccc(Cl)cc1)N/N=C/c1ccc2c(c1)OCO2	-1%	i	-53%	-14%	9.2µM*	4
C=CCn1c(O)c(N=NC(=O)CNC(=O)c2ccco2)c2ccccc21	18µM*	?	16µM*	-2%	?	-3
CCC(C)NCCCOc1c(C)cc(C)cc1Br (centres undefined)	?	i	16µM*	6%	i	-8
CCNC(=O)C(=O)Nc1ccc2c(c1)N(S(=O)(=O)c1cccs1)CCC2	29%	i	?	-5%	?	-7
O=C(CN1CCN(c2ccccc2Cl)CC1)NC1CCCc2ccccc21 (centres undefined)	12%	?	?	-1%	9.2µM*	5
CSc1nc(Nc2ccc(Cl)cc2)c(C#N)c(=O)[nH]1	15%	5.2µM*	-2%	-6%	5.2µM*	-2
Cc1ccc(CNC(=O)c2ccccc2NC(=O)c2nsc3ccccc23)cc1	nt	i	nt	nt	i	nt
Cc1cc(N2C(=O)C3C4c5ccccc5C(c5ccccc54)C3C2=O)no1 (centres undefined)	?	i	6%	-2%	8.2µM*	24
C/C(=N\N)c1c(-c2ccccc2)c2cc(C)ccc2[nH]c1=O	5%	i	?	0%	i	-8
O=C(C1CC1)N(CCc1ccccc1)Cc1nc2ccccc2c(=O)[nH]1	-1%	i	-8%	0%	16µM*	10
Cc1ccccc1NC(=O)C(=Cc1ccc(C(=O)O)cc1)C(=O)Nc1ccccc1C	13µM*	?	?	6%	?	-6
Cc1ccc(N=C2SC(C(=O)Nc3ccc(OC(F)(F)F)cc3)C(N)=C2C(=O)Nc2c(C)cc(C)cc2C)cc1 (centres undefined)	3.7µM*	?	12%	?	?	-4
